# TEAD-YAP inh: TEAD-YAP interaction inhibition, primary screen, TEAD-YAP interaction inhibitor project, luminescence, HEK-TIYL cells; TEAD-Gal4/YAP UAS-luciferase luminescence; inhibition, % at 9.12 µM; 640,000 tested, 1.4% active; in the data active = inhibition above about 32%;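 note: 0% = median of test compound wells and 100% = reference inhibitor wells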
# FBW7 activator: FBW7 E3 ligase activators, primary screen, biochemical, AlphaScreen, human; F-box/WD repeat-containing protein 7 (Homo sapiens), Q969H0; AlphaScreen FBW7–phospho-cyclin E peptide binding, activator screen; normalized activity (activation), % at 26.1 µM; 650,000 tested, 0.13% active; in the data active = normalized activity above about 1.9%;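 note: purified mutant Fbw7 with reduced substrate affinity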
# MITF inh: MITF inhibitors, primary screen, biochemical, AlphaScreen, human; Microphthalmia-associated transcription factor (Homo sapiens), O75030; AlphaScreen MITF homodimerization, bead proximity signal; inhibition, % at 2.6 µM; 650,000 tested, 0.91% active; AID 1259374, 2018; in the data active = inhibition above about 50%;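 note: 0% = vehicle wells with protein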
# Target sequence (O75030 whole entry, looked up): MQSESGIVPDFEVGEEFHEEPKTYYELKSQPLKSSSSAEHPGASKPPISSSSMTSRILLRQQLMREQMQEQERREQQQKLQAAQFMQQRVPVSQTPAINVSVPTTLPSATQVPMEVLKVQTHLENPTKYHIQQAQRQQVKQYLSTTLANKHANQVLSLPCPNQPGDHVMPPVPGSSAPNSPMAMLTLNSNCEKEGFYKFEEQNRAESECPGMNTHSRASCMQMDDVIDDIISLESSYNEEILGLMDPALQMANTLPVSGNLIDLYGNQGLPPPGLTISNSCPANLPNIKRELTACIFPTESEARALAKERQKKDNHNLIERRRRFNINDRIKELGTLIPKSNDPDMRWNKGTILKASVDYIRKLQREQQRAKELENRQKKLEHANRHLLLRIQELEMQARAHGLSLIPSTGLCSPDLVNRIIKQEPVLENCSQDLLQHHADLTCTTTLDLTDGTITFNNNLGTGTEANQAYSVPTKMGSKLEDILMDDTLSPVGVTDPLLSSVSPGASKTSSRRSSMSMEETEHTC
# GPR151 ag: activators of human GPR151, primary screen, cell-based, PathHunter beta-arrestin, luminescence; activation, % at 11.2 µM; 650,000 tested, 1% active; G-protein coupled receptor 151 (Homo sapiens), Q8TDV0; PathHunter beta-arrestin GPR151 cells; in the data active = activation above about 4.9%;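 note: 0% = median of compound wells and 100% = cells with positive control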
# MITF confirm: MITF inhibitors, retest of hits, confirmation, biochemical, AlphaScreen, triplicate. shares compounds with MITF inh. AlphaScreen MITF homodimerization, biotin/His-MITF beads. inhibition, % at 2.6 µM. 4,700 tested, 16% active. AID 1259372, 2018;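 active = inhibition above a cutoff derived from the DMSO control wells, cut at about 28% in these data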;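 note: 0% = MITF dimer wells with DMSO only; inhibitors lower the bead chemiluminescence by keeping MITF from dimerizing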
# AS interf DR: AlphaScreen optical interference compounds, dose response, counter-screen, biochemical, HTS; shares compounds with MITF inh; AlphaScreen optical interference counterscreen, cell-free; IC50, µM; 480 tested, 6% active; call rule not given here
# AlphaScreen intf2: AlphaScreen optical interference compounds, counter-screen for MITF inhibitor project, biochemical, triplicate | shares compounds with MITF inh | AID 1259376, 2018 | 4,700 tested, 7.6% active | LysRS AlphaScreen counterscreen, signal interference | inhibition, % at 2.6 µM;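 active = inhibition above a cutoff derived from the DMSO control wells, cut at about 30% in these data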
# * marks the source's active call; other numbers are inactive results; nt = no result given. A selection: hits, their analogues and other compounds. The true share with any hit is near 3.4%.
SMILES,TEAD-YAP inh,FBW7 activator,MITF inh,GPR151 ag,MITF confirm,AlphaScreen intf2,others
CCCC(=O)Nc1c(CC)c(CCC)nc2ccccc12,3,0,5,1,nt,nt,
COc1ccc(CN2CCN(Cc3ccc(Cl)cc3)CC2)c2ccccc12,2,0,83*,0,13,20,
CC(C)N(CCNc1nc(-c2ccc(N3CCOCC3)nc2)nc2c1ncn2C(C)C)C(C)C,19,0,-14,3,nt,nt,
CCC(C)c1ccccc1OCCNCCCOC (stereo not drawn),-4,0,58*,-1,2,3,
COc1ccc(C(=O)/C=C/Nc2ccccc2C)cc1OC,-59,0,16,1,nt,nt,
CC(=O)N(C1=C(N2CCCC2)C(=O)c2ccccc2C1=O)c1ccc(F)c(F)c1,22,0,-18,-4,nt,nt,
CCc1nc2sc(C(c3ccc(C(C)C)cc3)N3CCCC3)c(O)n2n1 (stereo not drawn),1,0,57*,1,0,-3,
CSc1ccc(C2C=C(c3ccc(Cl)cc3)Nc3nnnn32)cc1 (stereo not drawn),0,0,-4,1,nt,nt,
CC1(C)CC(=O)C=C(NCCN2CCN(C(=O)Nc3ccc(Cl)c(Cl)c3)CC2)C1,0,0,73*,2,9,10,
CCCOc1ccc(/C(O)=C2/C(=O)C(=O)N(CCN3CCOCC3)C2c2ccc(N(C)C)cc2)cc1C (stereo not drawn),-9,0,4,0,nt,nt,
O=C(CC1(O)C(=O)Nc2ccccc21)c1ccc([N+](=O)[O-])cc1 (stereo not drawn),-1,0,8,0,nt,nt,
CCc1ccc(CN2CCN(C3CCN(Cc4ccccc4)CC3)CC2)cc1,6,0,55*,-1,-9,0,
O=[N+]([O-])c1cc(C(F)(F)F)ccc1N1CCN(S(=O)(=O)Cc2ccccc2)CC1,-3,1,16,1,nt,nt,
Cc1ccc(-n2cc(-c3ccc(C(=O)N4CCCC4)cn3)cn2)cc1,5,1,6,0,nt,nt,
COc1ccc2[nH]c3c(=O)n(CCCCC(=O)NC(C)C)c(=S)[nH]c3c2c1,0,1,9,0,nt,nt,
O=C(O)C1CC=CCC1C(=O)Nc1nncs1 (stereo not drawn),2,0,53*,3,48*,-4,AS interf DR=>6.5
CCN1C(=O)/C(=C/c2ccc(-c3ccc([N+](=O)[O-])cc3)o2)NC1=S,3,0,52*,0,-7,14,
Cc1c(NC(=O)C(C)OC(=O)c2cc3c(s2)CCC3)c(=O)n(-c2ccccc2)n1C (stereo not drawn),8,0,80*,-1,80*,10,AS interf DR=>6.7
COc1ccc(C(=O)Nc2ccc(S(=O)(=O)N3CCCCCC3)cc2)cc1Br,-6,1,13,-1,nt,nt,
CC1=C(NCCc2ccccc2)CCC1=O,6,1,61*,1,14,9,
O=[N+]([O-])c1ccc(S(=O)(=O)N2CCN(Cc3cccc(Br)c3)CC2)cc1,-7,0,77*,1,9,13,
NNc1nc(NN)nc(Nc2cccc3ccccc23)n1,3,0,51*,-1,54*,63*,
O=C(CCCC[C@@H]1SC[C@@H]2NC(=O)N[C@@H]21)NCCCC[C@H](NC(=O)CCN1C(=O)C=CC1=O)C(=O)O,nt,nt,124*,-2,124*,101*,
O=C(CCCCC(=O)Nc1ccc(F)cc1)Nc1ccc(F)cc1,11,1,56*,-1,2,1,
COc1ccc(OCCCN2CCN(c3ccccc3OC)CC2)cc1,8,0,81*,1,53*,39*,
SMILES,TEAD-YAP inh,FBW7 activator,MITF inh,GPR151 ag,MITF confirm,AlphaScreen intf2,others
Cc1nc(NCCCN2CCOCC2)c2c3c(sc2n1)CCCC3,1,0,74*,-1,-16,1,
CC(C)N1CCC(N2CCN(Cc3ccc(OC4CCCC4)cc3)CC2CCO)CC1 (stereo not drawn),0,0,-24,1,nt,nt,
O=c1oc2ccccc2c(O)c1Cc1cc(Cl)c2cccnc2c1O,1,0,16,1,nt,nt,
Fc1ccccc1CN1CCN(CCCc2ccccc2)CC1,4,0,73*,-2,8,3,
CCCOc1ccc(C2NC(=O)NC(C)=C2C(=O)OCCOCC)cc1 (stereo not drawn),-20,0,4,-1,nt,nt,
COc1ccc(C(=O)OCC2CC(c3ccccc3)=NO2)cc1OC (stereo not drawn),-7,0,-1,0,nt,nt,
Cc1ccc(OCCCN2CCN(C)CC2)c(C(C)(C)C)c1,-1,0,31,1,nt,nt,
NC(=O)c1ccc(NC(=O)CN2CCc3ccccc3C2)cc1,-6,0,3,0,nt,nt,
CCCCOc1ccc(CN2CCN(CCOCCO)CC2)cc1,6,0,76*,2,18,-1,
COc1ccc(Nc2nc(C)cc(C)n2)c(OC)c1,3,0,12,0,nt,nt,
COC(=O)C1=C(C)NC2=C(C(=O)CC(c3cccs3)C2)C1c1cccc(OC)c1 (stereo not drawn),22,0,-4,3,nt,nt,
N#Cc1c(-c2ccco2)cc(C2CC2)nc1N,-18,0,-8,0,nt,nt,
CC(=O)N(C1=C(Cl)C(=O)c2ccccc2C1=O)c1ccc(Br)cc1,11,0,18,0,nt,nt,
N#CC1=C(N)OC2=C(C(=O)CC(c3ccccc3)C2)C1c1ccc([N+](=O)[O-])s1 (stereo not drawn),8,0,9,1,nt,nt,
CCCOc1ccc(N)cc1N,6,-1,57*,1,110*,-9,AS interf DR=>6.2
Cc1ccc(S(=O)(=O)c2nc(S(C)(=O)=O)sc2NC(C)C)cc1,9,0,-20,0,nt,nt,
CCN(CC)Cc1ccc(O)c2ncccc12,51*,-1,93*,-2,102*,100*,
COCCn1c(C)cc(/C=C2\C(=O)NC(=O)N(Cc3ccco3)C2=O)c1C,-6,0,29,0,nt,nt,
CC(=O)Nc1ccc(CN2CCN(C)CC2)cc1,-4,0,80*,-1,3,19,
O=C(/C(Br)=C/NCCCn1ccnc1)C(F)(F)F,6,0,65*,0,40*,99*,
Cc1ccccc1-n1nc2c(c1NC(=O)c1ccc(OC(C)C)cc1)CSC2,-1,1,12,-1,nt,nt,
CCOC(=O)CC(N)c1ccc(C)cc1 (stereo not drawn),1,0,17,0,nt,nt,
OCCN(Cc1ccccc1)Cc1ccccc1F,6,1,61*,-1,-3,-9,
O=C1C/C(=N\Nc2ccc([N+](=O)[O-])cc2S(=O)(=O)N2CCOCC2)c2ccccc21,-4,0,-8,0,nt,nt,
Oc1ccc(CNc2cccc(Cl)c2)c2cccnc12,15,-1,52*,-1,107*,100*,
CCS(=O)(=O)N1CCN(CC(=O)NC2CCCCC2)CC1,0,0,54*,3,10,8,
O=C(NNC1=NCCC1)c1ccc(Br)cc1,-5,0,5,0,nt,nt,
CN(C)CCNCC(=O)Nc1ccc(CN2CCCCC2)cc1,3,0,94*,0,9,16,
